A selection: hits, their analogues and other compounds. The true share with any hit is near 3.3%.
Mcl-1 Bim block: human Bim-Mcl-1 interaction inhibition; Bead-based flow cytometry, Bim peptide-Mcl-1 binding; 190,000 compounds, 0.1% hits; Q07820; inhibition, % at 10 µM; in the data active means inhibition above about 40%
Target sequence (Q07820 whole entry, looked up): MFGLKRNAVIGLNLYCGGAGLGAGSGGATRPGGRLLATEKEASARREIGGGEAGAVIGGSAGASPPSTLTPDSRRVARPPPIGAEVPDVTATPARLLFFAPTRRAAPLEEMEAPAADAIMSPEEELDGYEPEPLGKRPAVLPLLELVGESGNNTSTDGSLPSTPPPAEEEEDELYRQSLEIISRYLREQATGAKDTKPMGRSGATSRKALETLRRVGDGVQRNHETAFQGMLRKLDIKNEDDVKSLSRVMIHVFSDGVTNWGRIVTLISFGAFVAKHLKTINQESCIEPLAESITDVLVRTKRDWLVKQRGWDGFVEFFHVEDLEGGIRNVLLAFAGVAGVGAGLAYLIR
Mcl1 Noxa PPI: Mcl-1/Noxa interaction inhibition. TR-FRET Mcl-1/Noxa peptide binding, 2 h. 220,000 compounds, 1.5% hits. AID 1022. inhibition, % at 21.7 µM;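 active means compounds that cut the protein-peptide binding signal by more than 50% relative to plate controls in a single-dose test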;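 further: His-tagged Mcl-1 with rhodamine Noxa BH3 peptide and terbium anti-His antibody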
eIF4E 4G PPI: eIF4E/eIF4G interaction inhibition in translation initiation | P63073+Q04637 | TR-FRET eIF4E-eIF4GI(517-606) binding, 2 h | inhibition, % at 21.7 µM | 220,000 compounds, 0.37% hits
p47phox inh: inhibitors of human p47phox binding | inhibition, % at 24.7 µM | p47phox/p22phox peptide binding, fluorescence polarization, 2 h | P14598 | AID 1274 | 220,000 compounds, 0.53% hits
14-3-3 Bad inh: disrupts binding of bovine 14-3-3 zeta to phospho-Bad peptide; TR-FRET 14-3-3zeta/Dy647-pBad peptide displacement, 1 h; inhibition, % at 21.7 µM; 220,000 compounds, 0.71% hits;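 active means inhibition above about 70%, limit read from the data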
Target sequence (P63103 whole entry, looked up): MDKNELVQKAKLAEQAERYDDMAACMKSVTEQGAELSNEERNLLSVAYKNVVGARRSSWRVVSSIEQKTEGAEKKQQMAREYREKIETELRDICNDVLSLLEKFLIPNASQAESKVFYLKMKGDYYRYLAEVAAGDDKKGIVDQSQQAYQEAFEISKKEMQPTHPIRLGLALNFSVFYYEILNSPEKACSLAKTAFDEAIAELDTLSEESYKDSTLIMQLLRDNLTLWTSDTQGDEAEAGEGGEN
Mcl1 Bid PPI: Mcl-1/Bid interaction inhibition | 220,000 compounds, 0.97% hits | inhibition, % at 21.7 µM | TR-FRET Mcl-1/Bid-Dy647 peptide binding, 1536-well | Q07820;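 active means compounds that cut the binding signal by more than half at the single screening dose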;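 further: His-tagged Mcl-1 with europium anti-His antibody binding Bid BH3 peptide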
A number is an active result; . = inactive; / = not tested or not shown; + = active, no number; [ ] = remark or other dose.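 How the source made its calls, unless noted: active means inhibition above about 30% (limit read from the data); inactive means the rest.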

SMILES	Mcl-1 Bim block	Mcl1 Noxa PPI	eIF4E 4G PPI	p47phox inh	14-3-3 Bad inh	Mcl1 Bid PPI
CCn1c(SCC(=O)Nc2nccc(C)n2)nc2ccccc21	/	.	.	.	.	.
O=C1NN(c2ccc(Cl)c(Cl)c2)C(=O)/C1=C/c1cccc(OC(=O)c2cccs2)c1	.	96	.	.	.	90
O=C(CNC(=O)c1ccccc1Br)N/N=C/c1cc(Br)ccc1O	.	.	.	.	92.6	.
CCOC(=O)C1=C(O)/C(=C\c2ccc(O)c(OCC)c2)N=C1C	/	.	.	.	.	.
O=[N+]([O-])c1cc(/C=N\O)ccc1Oc1ccc(F)cc1	.	.	.	.	85	.
C=CCNc1nc(N)c(C(=C(C#N)C#N)c2ccc(Br)cc2)s1	.	.	.	.	.	.
Cc1c(NC(=O)c2cc(C(C)C)on2)c(=O)n(-c2ccccc2)n1C	.	.	.	.	.	.
COc1cc(OC)nc(/N=C/NO)n1	/	.	.	.	.	.
CC(=O)NC(CC(=O)Nc1nc(C)cs1)c1ccccc1 (centres undefined)	.	.	.	.	.	.
O=C(COc1cccnc1[N+](=O)[O-])c1ccc(Cl)s1	/	81.8	.	.	.	80.5
COc1ccc(CCNC(=O)C/C(C)=N/NC(=O)c2ccc(N)cc2)cc1OC	.	.	/	81.3	/	.
COC(=O)C(=O)/C=C(\O)c1ccc(C)cc1	.	57	.	.	.	.
CC(C)c1ccc(C(=O)NCc2ccc(Cl)cc2)cc1	.	.	31[fluorescence artefact?]	.	.	.
Cc1ccc(-n2c(O)c(C=NC3CCS(=O)(=O)C3)c3ccccc3c2=O)c(C)c1 (centres undefined)	/	.	.	.	.	.
O=[N+]([O-])c1ccc(-c2ccc(/C=N/c3c(-c4ccco4)nc4ccccn34)o2)c(Cl)c1	.	62	.	.	.	57
CCCCCCCC[n+]1cccc2c3ccccc3ccc21	.	.	.	.	.	.
CCOc1ccccc1NC(=O)C(Sc1ccccc1)c1ccccc1 (centres undefined)	.	.	.	53	.	.
COc1ccc(N2CCN(C(c3cc(OC)ccc3OC)c3nnnn3CC3CCCO3)CC2)cc1 (centres undefined)	.	60	.	.	.	.
COc1ccc(C(=O)CSc2ccccc2C(=O)O)cc1	.	.	.	.	.	.
COc1ccc(NS(=O)(=O)c2ccc(NC(=O)c3ccc(N(C)S(C)(=O)=O)cc3)cc2)c(OC)c1	.	.	.	.	.	.
O=C(C1CCC(=O)N1Cc1cccs1)N1CCOCC1 (centres undefined)	.	.	.	.	.	.
O=c1ccc2[n+]([O-])c3ccc(O)cc3oc-2c1	/	73.7	.	.	.	.
CC(=O)Nc1ccc2oc(C)nc2c1	.	.	.	.	.	.
COc1cc(/C=C/C(=O)OCC(=O)Nc2cc(C)c(C)cc2[N+](=O)[O-])ccc1O	/	93	.	.	.	.
O=C(COC(=O)c1ccc(F)cc1F)Nc1ccc2[nH]c(=O)[nH]c2c1	.	69	.	.	.	.
SMILES	Mcl-1 Bim block	Mcl1 Noxa PPI	eIF4E 4G PPI	p47phox inh	14-3-3 Bad inh	Mcl1 Bid PPI
O=C(Nc1cccnc1)c1ccc(S(=O)(=O)c2ccc(Cl)cc2)cc1	.	.	.	.	85	.
O[C@@H](CNC[C@H](O)c1ccccc1)c1ccccc1	.	.	.	.	.	.
COc1cccc(OC)c1OCCCCCc1c(C)n[nH]c1C	.	.	.	.	80.8	.
COc1ccc(NC2=NCCC(=O)N2Cc2cccs2)cc1	.	.	.	.	.	.
COc1cccc(/C=N/Nc2snc(SC)c2C#N)c1O	.	72	.	.	.	.
COC(=O)C(CC(=O)O)NCc1ccco1 (centres undefined)	/	.	.	.	.	.
CC(C)[C@H](NC(=O)c1ccco1)C(=O)OCc1cc(=O)n2c(n1)sc1ccccc12	.	60	.	/	.	.
O=C(O)Cn1cc(/C=c2/sc3nc4ccccc4n3c2=O)c2ccccc21	.	64	.	.	.	.
Cc1ccc(-n2c(C)cc(/C=N/Nc3ccc([N+](=O)[O-])cn3)c2C)cc1	.	.	35[fluorescence artefact?]	.	.	.
O=C(Nc1sc2c(c1C(=O)O)CCC2)c1ccccc1	.	.	.	.	83	72
Cn1c(=O)c2c(nc(OCc3ccc4c(c3)OCO4)n2Cc2ccccc2Cl)n(C)c1=O	.	.	.	.	.	51
N=C1/C(=C/c2ccc(-c3cccc(C(=O)O)c3)o2)C(=O)N=C2SC=C(c3ccccc3)N12	.	109	80	.	93	98
O=c1/c(=C\c2cccn2-c2ccccc2)sc2nc3ccccc3n12	.	/	.	.	.	.
Cc1ncc([N+](=O)[O-])n1Cc1ccc(F)cc1	.	.	.	.	.	.
Cc1cc(=O)[nH]c2c(N=Nc3ccc(O)cc3)c(N)nn12	.	56.9	.	.	.	.
O=C1Nc2ccccc2/C1=C/c1cnc(-c2ccccc2)[nH]1	/	65	.	.	.	.
COc1ccccc1NS(=O)(=O)c1ccc(NN=C2CCCC2)c([N+](=O)[O-])c1	.	.	67[fluorescence artefact?]	.	.	.
CCC(=O)N1CC2(CC(c3cccc([N+](=O)[O-])c3)=NO2)C[C@H]1C(=O)NCC(N)=O (some centres undefined)	.	.	.	35	.	.
Oc1cccc2ccc[n+](CC(O)Cn3c4ccccc4c4ccccc43)c12 (centres undefined)	.	.	.	38	.	.
COc1ccc(Cn2c(-c3ccc(C)cc3)nc3c(c(=O)c4ccccc4n3C)c2=O)cc1	.	.	.	.	.	.
Cc1nc(-c2ccccc2Cl)sc1C(=O)/C=C/N(C)C	.	.	.	.	.	.
COc1ccc(-n2nnnc2SCC(=O)NCc2ccco2)cc1OC	.	.	.	.	.	.
CN(C)S(=O)(=O)c1cccc(NC(=S)N/N=C/c2ccc(O)c(O)c2O)c1	/	108	42	.	.	.
O=C(CSc1nc2ccccc2s1)NC(=O)NCc1ccco1	.	54.5	.	.	.	.
Cc1cc(C(=O)O)ccc1-n1c(C)cc(C=C2C(=O)c3ccccc3C2=O)c1C	.	.	.	.	.	.
SMILES	Mcl-1 Bim block	Mcl1 Noxa PPI	eIF4E 4G PPI	p47phox inh	14-3-3 Bad inh	Mcl1 Bid PPI
CCC(=O)N=c1ccn(C2=Nc3ccccc3NC2=C(C#N)C#N)cc1	/	.	.	.	.	.
O=[N+]([O-])c1ccc(Cl)c(-c2ccc(/C=N/c3c(-c4ccco4)nc4ccccn34)o2)c1	.	.	.	.	.	55
Cn1c(=O)oc2cc(S(=O)(=O)N3CCCC(C(=O)NCc4ccc5c(c4)OCO5)C3)ccc21 (centres undefined)	.	.	.	.	.	52.6
CCOC(=O)CC(C(=O)OCC)P(=O)(c1ccccc1)c1ccccc1 (centres undefined)	.	.	.	.	.	.
CCCN1C(=O)/C(=c2\s/c(=C3\C=Cc4ccccc4N3CC)c(=O)n2-c2ccccc2)SC1=S	.	.	.	70	.	.
COc1cccc(/C=N/Nc2snc(SC)c2C#N)c1	.	.	.	.	.	.
O=C(CSc1nncs1)Nc1ccc2c(c1)OCO2	.	.	.	.	.	.
CN1CCc2cc(Cl)c(O)cc2[C@@H](c2ccccc2)C1	.	.	.	.	.	.
